Measurements published in PubChem BioAssay AID1835 (Johns Hopkins Ion Channel Center, 2009).
Hit rate of the full screen: of about 2,400 compounds, about 750 (31%) were called active.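 The calls were made as follows: active = median signal gain over dofetilide-blocked control wells reaching their mean plus 3 SD, so readout 1 at least 0; inactive = the rest.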 The list shows a part of the results.

molecular target: Voltage-gated inwardly rectifying potassium channel KCNH2 (Homo sapiens) (UniProt Q12809); assay: modulators restoring hERG flux under dofetilide – cell-based, thallium flux, duplicate retest, dofetilide IC70, confirmation (AID 1835); settings: hERG cell line, FluxOR thallium flux, dofetilide-blocked; at 10 µM; hits give high values
Sequence (Q12809 whole entry, looked up): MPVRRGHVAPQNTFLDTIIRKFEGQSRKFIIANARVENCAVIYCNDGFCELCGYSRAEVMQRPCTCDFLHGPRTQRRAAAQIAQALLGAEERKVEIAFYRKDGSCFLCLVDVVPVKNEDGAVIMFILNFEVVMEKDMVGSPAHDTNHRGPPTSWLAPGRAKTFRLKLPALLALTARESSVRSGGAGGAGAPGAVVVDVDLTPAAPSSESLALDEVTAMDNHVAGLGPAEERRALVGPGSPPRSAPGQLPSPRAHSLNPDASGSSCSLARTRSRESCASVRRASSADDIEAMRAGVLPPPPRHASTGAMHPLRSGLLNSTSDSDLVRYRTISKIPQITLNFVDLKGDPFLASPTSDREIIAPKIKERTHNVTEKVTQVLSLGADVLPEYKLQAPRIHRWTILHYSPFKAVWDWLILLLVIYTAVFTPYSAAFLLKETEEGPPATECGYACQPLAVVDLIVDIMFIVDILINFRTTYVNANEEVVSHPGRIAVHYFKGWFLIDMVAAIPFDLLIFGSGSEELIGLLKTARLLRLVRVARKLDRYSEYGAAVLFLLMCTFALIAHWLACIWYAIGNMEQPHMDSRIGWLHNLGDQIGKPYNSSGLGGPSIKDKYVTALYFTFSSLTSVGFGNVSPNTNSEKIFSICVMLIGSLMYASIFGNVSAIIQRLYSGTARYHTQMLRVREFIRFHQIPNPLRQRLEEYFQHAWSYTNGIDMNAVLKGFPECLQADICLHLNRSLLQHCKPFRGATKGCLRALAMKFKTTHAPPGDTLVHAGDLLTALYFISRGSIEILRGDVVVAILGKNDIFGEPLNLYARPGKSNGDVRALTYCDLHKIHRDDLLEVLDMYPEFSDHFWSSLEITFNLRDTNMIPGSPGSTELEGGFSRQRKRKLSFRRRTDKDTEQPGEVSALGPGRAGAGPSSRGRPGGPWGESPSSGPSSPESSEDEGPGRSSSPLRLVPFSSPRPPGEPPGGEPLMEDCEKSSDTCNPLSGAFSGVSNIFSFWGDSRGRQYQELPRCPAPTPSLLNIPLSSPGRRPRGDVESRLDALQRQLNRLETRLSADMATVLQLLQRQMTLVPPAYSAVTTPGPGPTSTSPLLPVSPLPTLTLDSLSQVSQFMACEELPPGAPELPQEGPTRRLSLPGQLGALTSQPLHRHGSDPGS

Structure (SMILES)	activity increase over dofetilide control, less the hit threshold
O=C(COc1ccccc1)Nc1nnc(-c2ccc(Cl)s2)o1	-9% (inactive)
CCOc1ccc(NC(=O)c2ccc3c(c2)CCN3S(C)(=O)=O)cc1	-21% (inactive)
CCCCCOc1ccc(C2C(C(C)=O)=C(C)Nc3ncnn32)cc1OC (configuration not stated)	-11% (inactive)
CCN1CCN(CC(=O)c2ccc(OC)cc2)CC1	-17% (inactive)
O=C(/C=C/c1ccccc1)c1cc(Br)ccc(=O)c1O	19% (active)
Cc1ccc(NC(=O)c2noc3c2CCC3)cc1C	-11% (inactive)
CN(C(=S)NC(=O)c1ccccc1)C1CCCCC1	16% (active)
Cc1ccc(C(C)C)cc1S(=O)(=O)NC1CC(C)(C)NC(C)(C)C1	-15% (inactive)
CCCn1c(SCC(=O)N2CCN(C(C)=O)CC2)nc2sc3c(c2c1=O)CCC3	20% (active)
O=c1c2c3c(sc2[nH]c(=S)n1Cc1ccco1)CCC3	18% (active)
COc1cc(/C=C2/SC(=S)N(CC(=O)O)C2=O)ccc1OCC(=O)Nc1ccc(C)c(C)c1	89% (active)
CNC(=O)CSc1nnc(-c2ccco2)n1-c1ccc(C)cc1	-10% (inactive)
CCC(Cc1ccccc1)n1c(=S)[nH]c2ccccc2c1=O (configuration not stated)	4% (active)
Cc1ccc(NC(=O)c2c([N+](=O)[O-])c(C(C)(C)C)nn2C)cc1	-1% (inactive)
Cc1ccc(CNC(=O)C2=CCN(S(=O)(=O)c3ccc(C)cc3)CC2)cc1	-24% (inactive)
COC(=O)c1ccc(CSc2ncnc3sc(C)c(C)c23)o1	7% (active)
O=C(CCNS(=O)(=O)c1ccc(Cl)cc1)OCC(=O)N1CCN(C(=O)c2ccco2)CC1	-17% (inactive)
O=C(Nc1ccccc1)OCCCCCOC(=O)Nc1ccccc1	-11% (inactive)
CN1C(=O)CSc2ccc(NC(=O)N3CCc4ccccc43)cc21	-10% (inactive)
COc1ccc(C(=O)NCC(=O)OCn2nnc3ccccc3c2=O)cc1OC	-24% (inactive)
N#Cc1c(N)c(C(=O)c2ccccc2)n2ccccc12	-2% (inactive)
Cc1nonc1CN(C)C(=O)c1ccc(OC2CCN(Cc3ccccn3)CC2)cc1	3% (active)
O=C1NC(=O)/C(=C/c2cc3c(cc2Br)OCO3)S1	-17% (inactive)

Structure (SMILES)	activity increase over dofetilide control, less the hit threshold
CCC1CCCCN1C(=S)NC(=O)c1cccc([N+](=O)[O-])c1 (configuration not stated)	36% (active)
O=C(NC(=S)Nc1ccccc1F)c1ccc(Br)o1	43% (active)
ON/C=N/C(=S)Nc1ncc(C(F)(F)F)cc1Cl	22% (active)
CSC1=C(C#N)C(CC(C)C)C2=C(CCCC2=O)N1 (configuration not stated)	-12% (inactive)
C=CCn1c(N2CCCCCC2)nc2c1c(=O)n(C)c(=O)n2C	-7% (inactive)
CN(C)c1ccc(N=Nc2ccc(C(=O)O)cc2)cc1	-4% (inactive)
Cc1oc2cc(O)ccc2c(=O)c1N1C(=O)c2ccccc2C1=O	-4% (inactive)
O=C(COC(=O)C1C2CC3OC(=O)C1C3C2)Nc1ccc(Cl)cc1 (configuration not stated)	-17% (inactive)
CCC1=NN(C(=O)c2ccc(Cl)cc2)C(O)(c2ccccc2)C1 (configuration not stated)	-24% (inactive)
COc1ccccc1NC(=O)C1CCCN1C(=O)NCc1ccccc1 (configuration not stated)	-21% (inactive)
CN(Cc1ccsc1)C(=O)CCc1nnc(Cc2c[nH]c3ccccc23)o1	-8% (inactive)
CCOC(=O)CN1C(=O)SC(Nc2ccc(C)cc2)C1=O (configuration not stated)	-10% (inactive)
O=C1c2ccccc2C(=O)N1Cc1ccco1	-8% (inactive)
Cc1ccccc1NC1=NC(=S)N(c2ccccc2)C12CCCCC2	22% (active)
Cc1nn(C(=O)CNC(=O)c2ccccc2)c(C)c1C	-17% (inactive)
CCOc1ccc(N=Nc2ccc(O)c3ncccc23)cc1	0% (inactive)
S=c1nc(-c2ccccc2)c(-c2ccccc2)n[nH]1	-9% (inactive)
C=CCn1c(-c2cc(-c3ccc(C)cc3)nc3ccccc23)n[nH]c1=S	-16% (inactive)
CC1CN(S(=O)(=O)c2ccc(-c3nc4ccccc4s3)cc2)CC(C)O1 (configuration not stated)	7% (active)
C/C(=N/NC(=O)c1cc2ccccc2cc1O)c1ccco1	40% (active)
Cc1nc2ccc(C(=O)O)cc2[nH]1	-12% (inactive)
O=C(NC(=S)N1CCc2ccccc21)c1ccccc1Cl	53% (active)
CCOc1ccc2nc(/N=C/c3nc(-c4ccc(Br)cc4)oc3O)sc2c1	11% (active)

Structure (SMILES)	activity increase over dofetilide control, less the hit threshold
COc1ccc(NC(=O)c2cc(S(=O)(=O)N3CCOCC3)ccc2N2CCOCC2)cc1	-16% (inactive)
O=C(c1cccs1)N1CCN(C23CC4CC(CC(C4)C2)C3)CC1	-21% (inactive)
O=C(CCN1C(=O)/C(=C/c2cccs2)SC1=S)Nc1cccc(C(=O)O)c1	-13% (inactive)
Cn1nc(C(F)(F)F)c(-c2ccc(Br)cc2)c1NC(=O)c1cccnc1	6% (active)
Cc1ccc(NC(=O)CN2C(=O)N/C(=C/c3ccccc3OCc3cccc(C(=O)O)c3)C2=O)cc1	-16% (inactive)
CC1=NN(C(=O)c2cc(C)nn2C)C(O)(C(F)(F)F)C1 (configuration not stated)	-14% (inactive)
Cc1cc(-c2ccccc2)[nH]c(=O)c1S(=O)(=O)c1ccccc1	-17% (inactive)
Cc1ccc(NC(=S)c2nc3ccccc3s2)cc1	5% (active)
Cc1cc(=O)oc(C)c1C(=O)NCCC(C)C	-17% (inactive)
O=C(O)c1cccc2cc(-c3ccccc3)oc(=O)c12	-13% (inactive)
COc1cccc(NC(=O)c2cncs2)c1	-13% (inactive)
CCCCn1nnc(NC(=O)c2ccc(-c3cccc([N+](=O)[O-])c3)o2)n1	-6% (inactive)
CCOC(=O)C(=CNc1ccc(OC)cc1[N+](=O)[O-])C(=O)OCC	-10% (inactive)
O=S(=O)(NCc1ccc(Cl)cc1Cl)c1ccc(N2CCOCC2)nc1	-25% (inactive)
COc1cccc(C(=O)NNC(=O)C(=O)Nc2cccc(Cl)c2C)c1	50% (active)
NC(=O)c1ccsc1NC(=O)CS(=O)(=O)c1ccccc1	-9% (inactive)
Cc1ccccc1Cn1nc(C)c(NC(=O)c2ccccc2)c1C	25% (active)
Cc1ccc(CC23CN4CCN(CC(C4)C2O)C3)c(C)c1 (configuration not stated)	-14% (inactive)
CCC1(c2ccccc2)NC(=S)N(c2ccc(C)c(C)c2)N1 (configuration not stated)	86% (active)
CCOC(=O)c1sc(NN=C(C(=O)OC)C(=O)OC)c(C(=O)OCC)c1C	19% (active)
Cc1snnc1C(=O)NC(=S)Nc1ccccc1	30% (active)
